Bioassay records deposited in PubChem by National Center for Advancing Translational Sciences (NCATS).
NS1 function inh: influenza NS1 inhibition; Potency, µM (series often up to 46.1 µM); 0.4% of 270,000 active; calls by dose curve; note: actives are rising curves; nearly all actives have a fitted effect of over 50% in size
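Compounds were scored for reversing the slow growth caused by influenza A NS1 in S. cerevisiae, measured by optical density at 600 nm. Assay medium contained 2% galactose at pH 6.0; NS1-free yeast of the same strain were the positive control.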
LmPK inh: LmPK (Leishmania mexicana) enzyme inhibition | 0.37% of 290,000 active | AID 1721 | Q27686 | Potency, µM (doses to about 57.5 µM), usual class: inhibitors | purified LmPK, Kinase-Glo ATP luminescence, 1 h
Target sequence (Q27686 whole entry, looked up): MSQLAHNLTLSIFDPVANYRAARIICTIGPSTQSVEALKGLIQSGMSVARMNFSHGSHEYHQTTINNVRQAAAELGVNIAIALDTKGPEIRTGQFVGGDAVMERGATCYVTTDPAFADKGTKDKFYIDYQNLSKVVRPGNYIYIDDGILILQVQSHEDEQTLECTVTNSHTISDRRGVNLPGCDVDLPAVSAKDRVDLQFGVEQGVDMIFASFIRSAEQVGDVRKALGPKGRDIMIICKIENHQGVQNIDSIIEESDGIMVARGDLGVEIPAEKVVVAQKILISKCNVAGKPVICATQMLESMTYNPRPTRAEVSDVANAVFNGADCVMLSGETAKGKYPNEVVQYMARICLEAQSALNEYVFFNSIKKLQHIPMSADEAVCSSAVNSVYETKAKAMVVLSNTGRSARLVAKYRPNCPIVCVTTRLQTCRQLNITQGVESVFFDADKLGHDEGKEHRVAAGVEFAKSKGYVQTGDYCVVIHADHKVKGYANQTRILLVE
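0.1 nM LmPK, 0.5 mM PEP, 0.1 mM ADP; 50 mM imidazole pH 7.2, 7 mM MgCl2, 50 mM KCl; 1 h RT. Kinase-Glo luminescence readout, normalized to no-enzyme (full inhibition) and uninhibited wells.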
RE007 growth inh: less growth of the S. pombe RE007 Vpr strain. 0.21% of 360,000 active. S. pombe RE007 Vpr strain, BacTiter-Glo ATP luminescence, 24 h. Potency, µM (top dose mostly 92.2 µM), most hits filed as inhibitors; active = well fitted falling curve with a large enough effect; inconclusive = small, poorly fitted or top-dose-only effect; inactive = no such curve, though single readings can be large or run the other way; note: nearly all actives have a fitted effect of over 50% in size
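Fission yeast RE007 carrying one integrated HIV-1 vpr copy, seeded at OD 0.01 in PMG+AL medium with 23 nL pinned compound. Grown 24 h at 30 degrees; viability read by BacTiter-Glo luminescence after 5 min.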
Sm TGR block: S. mansoni TGR enzyme inhibition; Q962Y6; purified TGR, DTNB reduction, TNB absorbance 405 nm; Potency, µM (series often up to 114 µM), most hits filed as inhibitors; 3% of 360,000 active; AID 485364; note: nearly all actives have a fitted effect of over 60% in size
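Kinetic colorimetric format: TGR-catalysed, NADPH-driven DTNB reduction monitored via TNB absorbance. Enzyme dispensed at 20 nM; compound exposure 15 min at room temperature before reaction start.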
SARS PLpro yeast: SARS-CoV PLP inhibition in yeast. S. cerevisiae expressing SARS-CoV PLpro, growth rescue. Potency, µM (highest dose often 32.9 µM), actives largely listed as activators. 0.19% of 330,000 active; calls by dose curve; note: nearly all actives have a fitted effect of over 55% in size
Tb PYK inh: inhibitors of Trypanosoma brucei pyruvate kinase | Q57TT1 | TbPYK enzyme, Kinase-Glo Plus ATP luminescence, 45 min | Potency, µM (top dose mostly 76.8 µM), usual class: inhibitors | 0.12% of 410,000 active; note: nearly all actives have a fitted effect of over 50% in size
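Glycolytic pyruvate kinase of T. brucei was incubated with substrate, test compound and 130 uM ADP for 45 minutes at room temperature. Luminescent Kinase-Glo Plus signal was measured after 10 minutes.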
Hits are given with their value; i = inactive; ? = inconclusive; nt = no result given; [ ] = another dose, or the depositor's remark. Hits are enriched below; roughly 3.3% of the tested compounds scored in any of these assays. Unless noted, calls come from the whole dose curve; as a rule, active = well fitted curve in the direction sought with a large enough effect; inconclusive = small, poorly fitted or top-dose-only effect, or another doubt; inactive = no such curve, though single readings can be large; an effect the other way counts as inactive or inconclusive.

SMILES	NS1 function inh	LmPK inh	RE007 growth inh	Sm TGR block	SARS PLpro yeast	Tb PYK inh
N#Cc1cc2c([nH]c1=S)CCCC2	i	i	i	i	i	5.62µM
O=C1C=CC(=O)N1c1ccc(Nc2ccccc2)cc1	nt	nt	11.2µM	nt	nt	?
COC(=O)Sc1nnc(-c2ccc(Br)cc2)o1	i	i	nt	44.7µM	i	nt
O=C(/C=C/c1ccco1)c1ccccc1O	i	?	i	32µM	i	i
CC(C)C[C@@H]1NC(=O)[C@H](Cc2ccc(O)cc2)NC(=O)[C@H](CCC(N)=O)NC(=O)c2cc([N+](=O)[O-])cc(I)c2NCC[C@@H](C(N)=O)NC1=O	i	i	nt	?	i	nt
CCn1c(SCC(=O)N/N=C/c2ccc(C)o2)nnc1-c1ccc(C)cc1	i	i	i	i	i	i
O=S(=O)(O)C(c1ccccc1)[C@@H](O)c1ccccc1 (stereo partly specified)	i	nt	nt	nt	nt	nt
O=C1CC(c2ccco2)CC(O)=C1C=Nc1cc(Cl)cc(Cl)c1 (stereo unspecified)	i	i	i	17.8µM	i	i
C=C(C)c1ccccc1 (tested in a mixture with another compound)	i	nt	nt	nt	nt	nt
N#CC(Br)Br	nt	nt	i	50µM	i	i
COC(=O)C(CC(=O)c1ccc(C)cc1)n1nc(C)cc1C (stereo unspecified)	i	i	i	13µM	i	i
O=C(CSc1ccsc1[N+](=O)[O-])Nc1cc(F)ccc1F	nt	i	i	35.5µM	i	i
CCc1ccc2occ(CC(=O)Nc3nnc(C)s3)c2c1	nt	nt	nt	i	nt	i
Cc1c2cc(O)c(=O)cc-2oc2cc(O)c(O)cc12	i	?	?	?	?	i
COc1cccc(NS(=O)(=O)c2ccc3[nH]cc(C(=O)N(C)C4CCCCC4)c(=O)c3c2)c1	nt	nt	nt	i	nt	i
CCc1nc2oc3cc(OC)ccc3c(=O)c2c(=O)n1Cc1ccco1	i	i	i	28µM	i	i
CC(C)(C)C1=C(C#N)C(c2cc3c(cc2Br)OCO3)C(C#N)=C(N)O1 (stereo unspecified)	i	i	i	2.82µM	i	i
O=C(NC(=S)Nc1ccc2cn[nH]c2c1)c1ccccc1	nt	i	i	14µM	i	i
COc1cccc(NC2=C(Cl)C(=O)OC2OC(=O)c2ccco2)c1 (stereo unspecified)	nt	i	i	7.9µM	i	i
COc1ccc(-c2nc3oc4cc(OC)ccc4c(=O)c3c(=O)n2Cc2ccco2)cc1	i	i	i	20µM	i	i
CCCOc1ccccc1N1C(=O)CC(N(O)c2ccccc2)C1=O (stereo unspecified)	i	i	i	i	i	i
COc1ccc2ccccc2c1C1CC(=O)N2CN(C3CCCCC3)CSC2=C1C#N (stereo unspecified)	?	i	i	28.2µM	i	?
CC(C)C12CC[C@@]3(CC[C@H]4[C@@](C)(CCC[C@]4(C)C(=O)O)[C@@H]3C1)[C@@H](CN)C2	i	nt	nt	nt	nt	nt
O=C(C1=C[C@H](c2ccc3c(c2)OCO3)C[C@H](OCCCCO)O1)N1CCN(Cc2ccccc2)CC1	i	i	i	25.1µM	i	i
O=C(COC(=O)/C=C/c1ccco1)Nc1ncc(Cl)cc1Cl	i	i	i	45µM	i	i
SMILES	NS1 function inh	LmPK inh	RE007 growth inh	Sm TGR block	SARS PLpro yeast	Tb PYK inh
Cc1ccc(C(=O)CN2CCN(c3ccccn3)CC2)c(C)c1	i	i	i	14µM	i	i
Cc1ccc(/C=N/Nc2cccc3cccnc23)c(O)c1	i	i	i	32µM	i	i
COc1cc(C2CC(=O)N3CN(Cc4ccco4)CSC3=C2C#N)ccc1OCc1ccccc1 (stereo unspecified)	i	i	i	i	i	?
COc1ccccc1Cn1ccn(Cc2ccc(C)cc2)c(=O)c1=O	nt	nt	nt	i	nt	i
CC(C)CC(=O)NCC(c1ccc2c(c1)OCO2)N1CCN(c2ccccc2F)CC1 (stereo unspecified)	nt	nt	nt	i	nt	i
C[C@@H](N=C(N)N)C(=O)O	i	nt	nt	nt	nt	nt
COc1cc(C(=O)NCC(c2ccco2)S(=O)(=O)c2cccs2)cc(OC)c1OC (stereo unspecified)	nt	nt	nt	8.9µM	nt	i
Cc1noc(C)c1COC(=O)c1ccc(S(=O)(=O)NCc2ccco2)cc1	i	i	i	40µM	i	i
O=C(NC1CCCCCC1)C1CCN(C(=O)N2CCOc3ccccc32)CC1	nt	nt	nt	i	nt	i
COc1ccccc1N1CCN(C(=O)c2cc3c(=O)n(Cc4ccco4)ccc3nc2C)CC1	nt	nt	nt	14µM	nt	i
O=C(CSc1nc2ncccc2[nH]1)NCc1ccco1	i	i	i	?	i	i
N#CC1=C2SCN(Cc3ccccc3)CN2C(=O)CC1c1cccs1 (stereo unspecified)	i	i	i	i	i	?
Cc1ccccc1NC(=O)COC(=O)c1cc[n+]([O-])cc1	nt	nt	i	i	i	i
C=CCNC(=S)Nc1ccc2cn[nH]c2c1	i	i	i	40µM	i	i
Cc1cc(NC(=O)CN2C(=O)CC(c3ccco3)Sc3ccccc32)no1 (stereo unspecified)	?	i	i	16µM	i	i
O=C1CC(c2ccco2)CC(O)=C1C=NCCN1CCNCC1 (stereo unspecified)	i	i	i	39.8µM	i	i
FC(F)(F)c1nc(SCc2ccc(Cl)cc2)n[nH]1	i	nt	nt	nt	nt	nt
N#Cc1ccc(CN2CCCC3(CCN(C(=O)c4cnccn4)CC3)C2)cc1	nt	nt	nt	nt	nt	i
CCOc1ccccc1NC(=O)Cn1ncc2c([nH]c3ccccc32)c1=O	nt	nt	nt	i	nt	i
CCNCCC1(CC)C(=O)NC(=O)NC1=O	i	nt	nt	nt	nt	nt
Oc1ccc2ccccc2c1Cc1c(O)ccc2ccccc12	i	nt	nt	nt	nt	nt
CCc1nc(SCC(=O)N2CCN(C(=O)c3ccco3)CC2)c2c3c(sc2n1)CCCC3	i	i	i	i	i	i
Cc1cccc(C(=O)NCC(c2ccco2)S(=O)(=O)c2cccs2)c1 (stereo unspecified)	nt	nt	nt	7.1µM	nt	i
c1ccc(Nc2ccc(Nc3ccccc3)cc2)cc1	nt	nt	i	?	i	i
